Hits are enriched below; roughly 6.1% of the tested compounds scored in any of these assays.
D3 ag: qHTS of D3 Dopamine Receptor Agonist: qHTS. D(3) dopamine receptor (Homo sapiens), P35462. D3R DiscoveRx beta-arrestin cells, luminescence, 90 min. max activation, %. 410,000 tested, 0.58% active. AID 652048, 2013; in the data active = max activation above about 30%; also: 0% is about no effect
Target sequence (P35462 whole entry, looked up): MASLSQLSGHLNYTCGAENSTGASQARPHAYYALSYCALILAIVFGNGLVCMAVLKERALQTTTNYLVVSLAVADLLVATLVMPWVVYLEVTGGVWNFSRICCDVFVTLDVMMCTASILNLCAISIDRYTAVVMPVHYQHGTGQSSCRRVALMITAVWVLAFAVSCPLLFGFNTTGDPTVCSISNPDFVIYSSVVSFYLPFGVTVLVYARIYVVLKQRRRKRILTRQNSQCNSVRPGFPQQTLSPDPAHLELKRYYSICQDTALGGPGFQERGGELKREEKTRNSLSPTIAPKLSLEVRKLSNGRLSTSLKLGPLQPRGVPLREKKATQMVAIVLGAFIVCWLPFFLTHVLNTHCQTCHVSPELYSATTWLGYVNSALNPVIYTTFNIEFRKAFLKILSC
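Agonist-mode cell screen: cells plated at 1500/well and incubated overnight at 37 °C, then exposed to library compounds for 90 min at 37 °C. Detection reagent was added for 30–60 min at room temperature, and luminescence was read.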
D1 antag: Antagonist of Human D 1 Dopamine Receptor: qHTS | D(1A) dopamine receptor (Homo sapiens), P21728 | HEK293 TREx D1 cells, calcium flux, dopamine EC80; hits give low values | activity change, negative = inhibition, % at 10 µM | 360,000 tested, 3.2% active | AID 504652, 2011; in the data active = activity change below about -30%; also: % is scaled to controls: 0 for no effect and ±100 for the full control effect
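Using tetracycline-induced force-coupled D1 Hek293 cells and a calcium dye, signals were followed for 180 s after compound, then for 180 s after EC80 dopamine, to detect inhibitors.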
D1 agonist: Allosteric Agonists of the Human D1 Dopamine Receptor: qHTS; D(1A) dopamine receptor (Homo sapiens), P21728; activation, % at 2 µM; 360,000 tested, 1% active; HEK293 T-REx D1 cells, calcium flux, agonist mode; in the data active = activation above about 30%; also: 0% is about no effect
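Tetracycline-induced HEK293 TREx D1 cells, force-coupled to calcium signalling, were dye-loaded with a no-wash calcium kit. Compound was pin-added after a 10 s baseline. Fluorescence was read kinetically at 1 cycle/s for 180 s, with calcium rises flagged as agonism.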
D1 PAM: Potentiators of Human D1 Dopamine Receptor: qHTS. HEK293 TREx D1 cells, calcium flux, dopamine EC20 potentiation. potentiation, % at 10 µM. 360,000 tested, 0.036% active. AID 504651, 2011; in the data active = potentiation above about 30%; also: 0% is about no effect
D3 antag: qHTS of D3 Dopamine Receptor Antagonist: qHTS | D3R cells, DiscoveRx beta-arrestin luminescence, antagonist mode; hits give low values | D(3) dopamine receptor (Homo sapiens), P35462 | max response, negative = inhibition, % | AID 652054, 2013 | 360,000 tested, 2.5% active; in the data active = max response below about -50%; inconclusive = no clear call, values can overlap the other calls; also: % is scaled to controls: 0 for no effect and ±100 for the full control effect
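Cells plated overnight at 1500 cells/well, then exposed to library compounds with dopamine controls for 90 minutes at 37 degrees C. DiscoveRx reagent added for 30–60 minutes at room temperature; luminescence read, quantitative HTS format.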
Active calls of the source: *; ? = inconclusive; . = not tested or not shown.

SMILES	D3 ag	D1 antag	D1 agonist	D1 PAM	D3 antag
CCOC(=O)[C@H]1[C@H]2COc3ccc(C)cc3[C@@H]2N2C(=O)c3cc(OC)c(OC)cc3NC(=O)[C@@]12C	-17	4	3	4	-60*
CC(C)CC(=O)NCC(c1ccc2c(c1)OCO2)N1CCN(c2ccccc2)CC1 (centres undefined)	-19	2	0	0	.
C=C1CCN(c2ccc(C(=O)NCc3ccccc3)cc2[N+](=O)[O-])CC1	-11	-9	-1	-6	-30
Cc1ccc2c(c1)nnn2C1CCN(CC(=O)N(c2ccccc2)c2ccccc2)CC1	-8	7	1	-2	-6
Cc1ccc(S(=O)(=O)c2nnn3c2nc(NC(C)C)c2cc(Cl)ccc23)cc1C	5	-52*	0	-4	.
CC(=O)Nc1cccc(NC(=O)c2ccccc2Cl)c1	-9	.	.	.	-55*
Nc1ccn([C@@H]2O[C@H](C(=O)N(CCC3=CCCCC3)CC3CC3)[C@@H](O)[C@H]2O)c(=O)n1	40*	.	.	.	-29
CCc1c(C)nc2cc(-c3cc(OC)cc(OC)c3)nn2c1N1CCCC1	31*	-6	12	1	10
COc1ccc(CN2CCC(C(=O)c3cccc(Cl)c3)CC2)cc1	-17	-1	4	-12	-27
CN(C)c1ccc(C(=O)/C=C/c2ccccc2)cc1	-4	-6	2	-4	6
CCN1CCN(CCCNC(=O)Cn2c(-c3cccs3)cc3cc(F)ccc32)CC1	-10	-6	36*	4	.
O=C(NCCN1CCC(n2c(=O)[nH]c3ccccc32)CC1)c1ccc(Cl)cc1Cl	-15	.	.	.	-92*
Cc1nn(CC(=O)NCc2cc3ccccc3[nH]2)c(C)c1[N+](=O)[O-]	-1	-41*	-2	-18	3
COCC(=O)Nc1ccc2c(c1)[C@@H]1C[C@H](CC(=O)OC)O[C@H](CO)[C@@H]1O2	3	.	.	.	-2
COc1ccc(OC)c(CNS(=O)(=O)c2cc(-c3onc(C)c3C)ccc2C)c1	10	-38*	2	-7	.
CN1CCCN(Cc2ccccc2Br)CC1	-10	-5	7	-8	-51*
CCOc1ccc(OCC(=O)OC(C)C(=O)NC2CCCC2)cc1 (centres undefined)	-16	.	.	.	1
CCC(C)[C@H](NC(=O)[C@@H]1Cc2c([nH]c3ccccc23)C2c3ccccc3C(=O)N21)C(=O)NCC1CCCO1 (some centres undefined)	-11	3	4	0	0
Cn1c(SCc2ccccc2Cl)nc(=O)c2c1NC(=O)CC2c1cc(F)ccc1F (centres undefined)	3	-12	-1	0	.
O=C(CSc1nc2ncccc2[nH]1)NCCc1ccccc1	4	-39*	0	-7	7
CCN(CC)C(=O)C1CCN(c2cc(C)nc3c(-c4ccc(OC)c(OC)c4)c(C)nn23)CC1	9	-16	0	-6	.
FC(F)(F)c1nnc(-c2ccccc2)nc1Sc1ccccc1	-10	.	.	.	?
CCCCC(=O)NC(c1cccc([N+](=O)[O-])c1)c1c(OC(C)=O)ccc2ccccc12 (centres undefined)	2	0	6	-10	-9
Cc1ccnc2c1ccc1c(C)ccnc12	-18	9	1	-1	-100*
O=C(CCCOc1ccccc1)Nc1cccc([N+](=O)[O-])c1	3	-5	1	-2	-7
SMILES	D3 ag	D1 antag	D1 agonist	D1 PAM	D3 antag
COc1cc(C(=O)Nc2ccc(-c3nc4cc(C)c(C)cc4o3)cc2)cc(OC)c1OC	9	-9	0	0	.
COc1ccc(C(C)(NC(C)=O)c2nc(-c3ccccc3OC)cs2)cc1 (centres undefined)	-4	.	.	.	-88*
CC(C)c1cc(CN2CCN(Cc3ccc(F)c(F)c3)C(CCO)C2)[nH]n1 (centres undefined)	-10	-10	2	-6	?
O[C@@H]1CN(CC2CCCCC2)[C@@H](c2ccccc2)C[C@H]1n1cc(-c2ccc(F)cc2)nn1	5	.	.	.	10
COc1cc(O)cc(/C=C/c2ccccc2)c1	70*	.	.	.	6
COc1ccc2sc(-c3ccc(N(C)C)cc3)c(C#Cc3cncn3C)c2c1	83*	.	.	.	234
CC(=Nc1ccccc1O)c1sc2ccccc2c1O	5	-25	48*	-4	-13
O=C(c1ccccc1)c1ccc(OCCn2cnc3ccccc3c2=O)cc1	2	-29	2	-6	5
C/C(=N\NC(=O)OC(C)(C)C)c1ccccc1Br	-8	-17	3	-11	5
COC(=O)CN1C(CN2CCOCC2)=Nc2ccc(Br)cc2C1c1ccccc1 (centres undefined)	-11	-49*	1	-7	-11
CNC(=S)Nc1cccc(-c2cnc3ccccc3n2)c1	-12	-9	0	-13	-74*
CCCCN1CC(N(C)CCN(C)C)CS1(=O)=O (centres undefined)	9	.	.	.	17
COc1cc(OC)cc(-c2nc3ccccc3c(=O)n2OC(=O)c2ccc(C)c(C)c2)c1	30*	1	1	5	109
NC(N)=NCC1COc2ccccc2O1 (centres undefined)	-27	.	.	.	.
COc1ccc(C(=O)Nc2ccc(NC(=O)c3cnccn3)cn2)cc1	5	.	.	.	15
CCC(=O)Nc1nc2ccc(NC(=O)COc3ccccc3)cc2s1	-13	-72*	2	-4	12
CCOCCCNCc1ccc(OCc2ccccc2Cl)cc1	-9	-13	36*	0	-1
CC(OC(=O)CCC(=O)c1ccc(F)cc1)C(=O)NC1CCCCC1C (centres undefined)	0	0	-1	-8	-3
COc1ccccc1Nc1nc(-c2ccccc2F)nc2ccccc12	-13	-6	-4	1	.
Cc1ccc(NC(=S)NCCN2CCOCC2)cc1F	4	-13	3	-7	-8
Cc1cc(NC(=O)CCSc2ccccc2)ccc1Br	1	-30*	5	-9	3

High-throughput results from PubChem BioAssay.
